Test results taken from PubChem BioAssay AID1117361 (Southern Research Institute, 2015).
Among all 3,600 compounds or so, about 900 (25%) were called active. A selection follows. Measured potencies and affinities stand elsewhere. Unmarked numbers belong to inactive results. No rule for the calls is given here.

The compounds below were run against Protein Tat (Human immunodeficiency virus type 1 group M subtype B (isolate HXB2)) (UniProt P04608) (assay: HIV-1 Tat–TAR interaction blockers – biochemical, fluorescence polarization, FAM-labeled TAR RNA, counter-screen for Vif-APOBEC3G degradation inhibitor project, dose response (AID 1117361)). Details: Tat-TAR RNA binding; series mostly up to 100 µM; inhibition: at the top concentration.

**Q.** `CCOc1ccc(NC(=O)Cn2cncc2-c2ccc([N+](=O)[O-])cc2)cc1` was tested. Which “inhibition” value did it give?
**A.** 6.82%

**Q.** Which “inhibition” value does the source give for `Cc1cc(C)nc(N2N=C(C(C)(C)C)CC2=O)n1` here?
**A.** 1.36%

**Q.** `COCCn1nnnc1C(c1cc2ccc(C)cc2[nH]c1=O)N(Cc1ccco1)Cc1cccs1` (stereo unspecified) was tested. Which “inhibition” value did it give?
**A.** 29.3%

**Q.** `COc1cc2cc(C(c3nnnn3C3CCCC3)N(C)C3CCCCC3)c(=O)[nH]c2cc1OC` (stereo unspecified) was tested. Which outcome did it give?
**A.** inactive

**Q.** Which “inhibition” value does the source give for `CCCN(CC(=O)Nc1ccccc1OC)C(=O)CSc1ccc(Br)cc1C` here?
**A.** 14%

**Q.** With `CSc1nc(C)cc(SCC(=O)Nc2ccccc2)n1` as the compound, how does the “inhibition” value read?
**A.** 6.08%

**Q.** Which “inhibition” value does the source give for `CCN(CC)S(=O)(=O)c1ccc(NC(=O)CSc2nnc(-c3cccc(OC)c3)n2C)cc1` here?
**A.** 2.73%

**Q.** How did the “inhibition” value turn out when `CC(=O)Nc1c(O)nc(SCC(=O)Nc2ccc(C(C)=O)cc2)[nH]c1=O` was run?
**A.** 14.3%

**Q.** Which “inhibition” value does the source give for `COc1ccc(NC(=O)CSc2nc(C)cc(C)n2)cc1` here?
**A.** 6.76%

**Q.** With `COc1cccc(NC(=O)CSc2nnnn2C(C)C)c1` as the compound, how does the “inhibition” value read?
**A.** 3.38%

**Q.** `COc1ccc(NC(=O)CSc2nnc(C)n2Cc2ccccc2)cc1` was tested. Which outcome did it give?
**A.** inactive

**Q.** How did the “inhibition” value turn out when `Cc1ccc[n+](CC(=O)c2cc3ccccc3oc2=O)c1` was run?
**A.** 10.8%

**Q.** Which “inhibition” value does the source give for `CCCc1nc(SCc2cccnc2)c2c(=O)n(C)c(=O)n(C)c2n1` here?
**A.** 3.38%

**Q.** Which “inhibition” value does the source give for `O=C(NCc1ccc2c(c1)OCO2)C1CCCN1C(=O)Nc1ccccc1` (stereo unspecified) here?
**A.** 2.7%

**Q.** `CCn1c(=O)oc2cc(NC(=O)CCl)ccc21` was tested. Which outcome did it give?
**A.** inactive

**Q.** `COC(=O)Cn1ncn2c(cc3oc(C)cc32)c1=O` was tested. Which “inhibition” value did it give?
**A.** 22.3%

**Q.** With `O=C(Cn1c(/C=C/c2ccccc2)nc2ccccc21)Nc1ccc(F)cc1` as the compound, how does the “inhibition” value read?
**A.** 8.19%

**Q.** Which outcome does the source give for `Cc1ccnc(NS(=O)(=O)c2ccc(NC(=O)Cc3cccs3)cc2)n1` here?
**A.** inactive

**Q.** For `O=C(Nc1ccc2nc(-c3ccccc3)[nH]c2c1)c1cccs1`, which “inhibition” value is on record?
**A.** 1.35%

**Q.** With `CCCCN(CCCC)S(=O)(=O)c1ccc(NC(=O)Cc2cccs2)cc1` as the compound, how does the “inhibition” value read?
**A.** 10.2%

**Q.** For `CC(C)OCCCNC(=O)c1cccs1`, which outcome is on record?
**A.** inactive

**Q.** For `CN(Cc1cn(C)nc1-c1cccc(Cl)c1)Cc1nccn1C`, which outcome is on record?
**A.** inactive

**Q.** Which “inhibition” value does the source give for `N#Cc1nc(Cc2ccccc2)oc1NCCCn1ccnc1` here?
**A.** 6.76%

**Q.** Which “inhibition” value does the source give for `O=C(COc1ccc(F)cc1)Nc1ccc(-n2cnnn2)cc1` here?
**A.** 3.38%

**Q.** With `CCOC(=O)C1CCN(C(=O)C2CCN(c3nc4ccc(OC)cc4s3)CC2)CC1` as the compound, how does the “inhibition” value read?
**A.** 4.77%

**Q.** Which “inhibition” value does the source give for `CCOC(=O)C1CCCN(CCC(=O)Nc2ccc3c(c2)CCC3)C1` (stereo unspecified) here?
**A.** 1.36%

**Q.** For `Cn1c(CN2CCCC2)nc2cc(NC(=O)Nc3ccccc3)ccc21`, which outcome is on record?
**A.** inactive

**Q.** How did the “inhibition” value turn out when `O=C(Nc1ccc2c(c1)OCCO2)N1CCN(c2ccccc2)CC1` was run?
**A.** 10.1%

**Q.** How did the “inhibition” value turn out when `C/C(=C/C(=O)NCc1ccccc1)C(=O)O` was run?
**A.** 8.78%

**Q.** For `CN(C)c1ccc(N/C=C/C(=O)c2ccco2)cc1`, which “inhibition” value is on record?
**A.** 1.36%

**Q.** How did the outcome turn out when `O=C(Nc1ccccc1C(F)(F)F)c1cc(-c2ccc(O)cc2)on1` was run?
**A.** inactive

**Q.** `O=C(CN(C(=O)CCNC(=O)c1ccco1)c1ccccc1)NC1CCCC1` was tested. Which “inhibition” value did it give?
**A.** 4.77%

**Q.** With `COc1ccc(/C=C/C2=NC(=C\N(C)C)/C(=O)O2)cc1` as the compound, how does the “inhibition” value read?
**A.** 9.46%

**Q.** `Nc1nnc(CC2=CCCCC2)s1` was tested. Which “inhibition” value did it give?
**A.** 3.38%

**Q.** How did the outcome turn out when `CCOc1ccc(/C=C2\NC(=S)NC2=O)cc1` was run?
**A.** inactive

**Q.** For `O=C(Cn1[nH]c(=O)c2ccccc2c1=O)OCC(=O)N(Cc1ccccc1)Cc1ccccc1`, which outcome is on record?
**A.** inactive

**Q.** For `CC(C)Cc1ccc(C(C)C(=N)N)cc1` (stereo unspecified), which “inhibition” value is on record?
**A.** 4.95%

**Q.** With `CC(C)N(C(=O)CO/N=C/c1cccc([N+](=O)[O-])c1)C(C)C` as the compound, how does the outcome read?
**A.** inactive

**Q.** Which “inhibition” value does the source give for `C=CCOc1ccc2c(c1)C(=NO)c1cc(OCC=C)ccc1-2` here?
**A.** 5.68%

**Q.** Which “inhibition” value does the source give for `O=C(Nc1c2c(nn1-c1ccc(F)cc1)CS(=O)C2)C12CC3CC(CC(C3)C1)C2` (stereo unspecified) here?
**A.** 0.68%

**Q.** For `CC(C)NC(=O)C1CCCN(S(=O)(=O)c2cccs2)C1` (stereo unspecified), which “inhibition” value is on record?
**A.** 0.68%

**Q.** For `Cc1ccc2oc(=O)c3cnn(CC(=O)NC4CCCCC4C)c3c2c1` (stereo unspecified), which “inhibition” value is on record?
**A.** 6.08%

**Q.** How did the “inhibition” value turn out when `O=C(c1cnn2cccnc12)N1CCN(Cc2ccc3c(c2)OCO3)CC1` was run?
**A.** 2.73%

**Q.** For `CC(=O)Nc1ccc(S(=O)(=O)N2CCN(CCCOc3ccccc3Cl)CC2)cc1`, which “inhibition” value is on record?
**A.** 4.09%

**Q.** With `O=C(COc1ccccc1Cl)NCCc1ccc2c(c1)OCCO2` as the compound, how does the “inhibition” value read?
**A.** 2.73%

**Q.** For `CCCCn1c(C(C)NC(=O)CC)nc2ccccc21` (stereo unspecified), which outcome is on record?
**A.** inactive

**Q.** `COc1ccc(CNS(=O)(=O)c2cc(Br)cc3c2N(C(C)=O)C(C)C3)cc1` (stereo unspecified) was tested. Which “inhibition” value did it give?
**A.** 0.82%

**Q.** With `COCC(C)NC(=O)C1CC(c2cccc(Br)c2)=NO1` (stereo unspecified) as the compound, how does the “inhibition” value read?
**A.** 3.38%

**Q.** How did the “inhibition” value turn out when `COC(=O)CSC1=C(C#N)C(c2ccccc2)CC(=O)N1` (stereo unspecified) was run?
**A.** 2.03%

**Q.** With `COc1ccc(C2C(C#N)=C(SCC(=O)Nc3ccc(C)cc3)NC3=C2C(=O)CC(C)(C)C3)cc1` (stereo unspecified) as the compound, how does the “inhibition” value read?
**A.** 6.14%

**Q.** Which “inhibition” value does the source give for `CCCNC(=S)NC1CCCC1` here?
**A.** 2.7%

**Q.** `Cc1ccc(C(=O)CSc2ccccn2)cc1` was tested. Which “inhibition” value did it give?
**A.** 26.4%

**Q.** Which “inhibition” value does the source give for `Cc1nnc(SCc2cnc(-c3ccccc3)o2)[nH]c1=O` here?
**A.** 10.1%

**Q.** How did the “inhibition” value turn out when `CCOc1cc(C2NC(=O)NC(O)(C(F)(F)F)C2C(=O)c2ccccc2)ccc1OC` (stereo unspecified) was run?
**A.** 2.03%

**Q.** `CN(C)CCNc1ncnc2c1sc1nc(-c3ccccc3)c3c(c12)CCCC3` was tested. Which “inhibition” value did it give?
**A.** 14.8%

**Q.** Which “inhibition” value does the source give for `CSc1nc(N2CCOCC2)c2c3c(sc2n1)CCC3` here?
**A.** 1.65%
